Bioassay records from PubChem BioAssay.
Tgondii IFNg: T. gondii growth inhibition under IFN-gamma; Toxoplasma gondii growth in IFN-gamma-treated host cells; stronger effect = lower value; activity change, negative = inhibition, % (test concentration not listed); actives 3.8% (n = 69,000); in the data active = activity change below about -70%, passing the limit was not always enough;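 note: host cells are HeLa cells infected with Toxoplasma gondii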
Of the large screens only hits and unclear results are named; the others gave an inactive call. This excerpt belongs to a sample that is enriched for hits.

Cn1cnc2c(NCc3ccccc3)nc(C3CCN(S(C)(=O)=O)CC3)cc21	none
CCn1ccc(CN(C)C(=O)CSc2nnc(N)s2)n1	none
CCc1ccc2c(c1)c1nnc(SCc3nnc(-c4ccccc4)o3)nc1n2C	none
C[C@@H]1CN([C@H](C)CO)S(=O)(=O)c2ccc(-c3ccncc3)cc2O[C@H]1CN(C)S(C)(=O)=O	Tgondii IFNg -104
O=c1oc2ccccc2n1Cc1c(-c2ccc(F)cc2)nc2ccccn12	none
Cc1cccc(NC(=O)CN2C(=O)CCc3cc(S(=O)(=O)N4CCCCC4C)ccc32)c1C (stereo not given)	none
CCN(C(C)=O)C1CCN(Cc2ccc(C(=O)Nc3c(C)noc3C)cc2)C1 (stereo not given)	none
CO[C@H]1CN(C)C(=O)c2cc(NC(=O)c3nc4ccccc4s3)ccc2OC[C@H](C)NC[C@H]1C	Tgondii IFNg -111
CN1C(=O)CCc2cc(NC(=O)c3ccoc3)ccc21	none
CCOCC1CCC2C1OCCN2C(=O)C1CCCO1 (stereo not given)	none
O=C(Nc1ccc(Cl)cc1)c1c(O)c2cccnc2n(-c2cccc(F)c2)c1=O	Tgondii IFNg -102
Cc1ccc(C(=O)N2CCCC3(CC(n4ccnc4)CO3)C2)o1 (stereo not given)	none
C[C@@H]1CN([C@H](C)CO)C(=O)c2cc(NC(=O)Nc3ccc(C(F)(F)F)cc3)ccc2O[C@@H](C)CCCCO[C@H]1CN(C)S(=O)(=O)c1ccc(Cl)cc1	none
COc1ccccc1CC(=O)N1CCCC2(CNC(=O)O2)C1 (stereo not given)	none
CS(=O)(=O)N1CCC(CC(=O)Nc2ccccc2CN2CCCC2)CC1	none
c1cncc(CNc2cc(-c3cnc4ccccc4c3)c3cc[nH]c3n2)c1	none
C#CCOC(=O)NC(=O)c1ccc(C(F)(F)F)cc1	none
COc1cc2sc(NC(=O)Cc3c(C)noc3C)nc2cc1Cl	Tgondii IFNg -79
CC1CCN(S(=O)(=O)c2ccc3c(c2)CCC(=O)N3CC(=O)NC(C)C)CC1	none
COc1ccc(O)c(-c2nc3c(C(C)(C)C)cc(C(C)(C)C)c(O)c3o2)c1	Tgondii IFNg -119
CCc1ccc(NC(=O)C2=C(C)C(=O)OC23CCN(C(C)C)CC3)cc1	none
COc1ccc(-c2nc(CSc3nc4c(=O)[nH]c(C)nc4n3C)c(C)o2)cc1	none
CCc1nc(-c2cccc(C)c2)c(-c2ccnc(NC(=O)c3ccccc3)c2)s1	Tgondii IFNg -81
Cc1cc(C)n(-c2nc(-c3ccccc3)cc(-c3ccccc3)n2)n1	none
CC(C)NC(=O)N1CCC2(CC1)c1ncc(-c3ccnn3C)n1CCN2C	Tgondii IFNg -89
CN(C)CCNC(=O)c1cc(-c2cnc(-c3ccnn3C)nc2)cn1C	none
COc1ccc(-c2nc(CN(c3cccc(OC)c3)S(=O)(=O)c3ccc(C)cc3)c(C)o2)cc1	none
O=C(Nc1ccc(F)cc1)c1c(O)c2cccnc2n(-c2cccc(F)c2)c1=O	none
CCS(=O)(=O)N1CCC2(CCCN(C(=O)Cc3cccnc3)C2)C1 (stereo not given)	none
COCCn1c(SCC(=O)N2CCCCC2C)nnc1-c1cc2ccccc2cc1O (stereo not given)	none
Cc1ccc(C2c3[nH]c4ccccc4c3CCN2C(=O)c2cccs2)cc1 (stereo not given)	none
O=S(=O)(c1cccs1)N1CCC2(CC1)NCCN=C2NCc1cc(F)cc(F)c1	none
Cc1noc(C)c1NC(=O)Nc1ccc2c(c1)C(=O)N([C@@H](C)CO)C[C@@H](C)[C@@H](CN(C)S(=O)(=O)c1cccs1)OCCCC[C@@H](C)O2	none
O=C(CC1C(=O)NCCN1C1CCCC1)Nc1cccc(C(=O)N2CCOCC2)c1 (stereo not given)	none
CCOC(=O)N1CCC2(CC1)OC(=O)C(C)=C2C(=O)Nc1cccc(OC)c1	none
FC(F)(F)c1cc(Oc2ccccc2)ncc1-c1nnc(-c2ccccc2Cl)o1	none
CCC(NC(=O)C1CCN(C(C)=O)CC1)c1ncccc1C (stereo not given)	none
O=C(O)c1ccc(NS(=O)(=O)c2cccc(C(=O)O)c2)cc1	none
COc1ccc(S(=O)(=O)Nc2ccc3c(c2)C(=O)N([C@@H](C)CO)C[C@@H](C)[C@H](CN(C)S(=O)(=O)c2ccc(Cl)cc2)OCCCC[C@H](C)O3)cc1	Tgondii IFNg -102
CCN1C(=O)N(CCCc2cccnc2)C(=O)C12CCN(Cc1cccc(-c3ccccc3C)c1)CC2	none
COc1cccc(CCN2C[C@@H]3CCN(C(=O)c4cnccn4)CC[C@H]3S2(=O)=O)c1	none
Cc1ccc(NC(=O)Cn2ncc3c(N4CCCC4)ncnc32)cc1Cl	none
CS(=O)(=O)c1cnc(N2CCCCC2)nc1C1CCN(C(=O)Cc2ccsc2)CC1	none
C[C@H](CO)N1C[C@H](C)[C@H](CN(C)S(=O)(=O)c2ccc(Cl)cc2)Oc2c(NC(=O)Nc3ccc(F)cc3)cccc2C1=O	Tgondii IFNg -81
COCCN1CC2(CCCCN2C(=O)Cc2ccccc2)CC1=O (stereo not given)	none
Cc1ccc(S(=O)(=O)Nc2ccc3c(c2)C(=O)N([C@H](C)CO)C[C@@H](C)[C@@H](CN(C)S(=O)(=O)c2cccs2)OCCCC[C@H](C)O3)cc1	Tgondii IFNg -117
COc1ccc(S(=O)(=O)Nc2ccc3c(c2)C(=O)N([C@H](C)CO)C[C@H](C)[C@H](CN(C)Cc2ccc(C(F)(F)F)cc2)OCCCC[C@H](C)O3)cc1	Tgondii IFNg -111
Cc1cc(C)n(S(=O)(=O)c2ccccc2)n1	none
CS(=O)(=O)n1nc(-c2cccnc2)nc1NCc1ccc(Cl)cc1	none
O=S(=O)(NCCC1CCCN(Cc2ccccn2)C1)C1CC1 (stereo not given)	none
CC1CCN(c2ncnc3c2cnn3CC(=O)NCc2ccc(F)cc2)CC1	Tgondii IFNg -95
O=C(NCc1csc(N2CCOCC2)n1)c1cccc2ccnn12	none
O=C(c1ccco1)N1CCCn2c(CN3CCCC3)nnc2C1	none
CSc1nsc(SCC(=O)Nc2nnc(C(C)C)s2)n1	none
CCc1oc(C(=O)N2CCCC(O)(CO)CC2)cc1CN(CC)CC (stereo not given)	none
O=C(Cn1ncc2c(N3CCCCCC3)ncnc21)N1CCN(c2ccccc2)CC1	none
CC(C)N(CCC#N)C(=O)Nc1ccc2c(c1)CCO2	none
Cc1ccc(C2(O)CCN(C(=O)c3cccnc3N3CCOCC3)CC2)nc1	none
CC1(C)CC(=O)c2c(C(F)(F)F)nn(-c3ccc(C(N)=O)c(NC4CCC(O)CC4)c3)c2C1 (stereo not given)	Tgondii IFNg -77
C=CCOc1ccccc1NC(=O)c1cnc(SC)nc1	none
O=C(Cn1ncc2c(N3CCCC3)ncnc21)Nc1ccc(F)c(Cl)c1	none
CN(CC1COCCO1)c1nccc(CCC(F)(F)F)n1 (stereo not given)	none
CCN(C)C(=O)c1cc(-c2cn(C(C)C)cn2)n2ccccc12	none
COc1cc2c(cc1-c1nccn1CCc1cccc(F)c1)OCO2	none
CC(=O)Nc1ccccc1	none
CCc1ccc(N2CCC(C(=O)NCCc3c[nH]c4ccc(Cl)cc34)C2=O)cc1 (stereo not given)	none
COCc1cncc2c1CCN(C(=O)C1CCOCC1)C2	none
CCc1c(-c2nc(CCN(C)C(=O)c3cccn3C)no2)[nH]c2ccc(C)cc12	Tgondii IFNg -91
Cc1ccc(-c2nc3c(s2)CN(C(=O)NCc2ccccc2)CC3)cc1	none
NC(=S)N=Nc1c(O)n(Cc2ccccc2)c2ccccc12	Tgondii IFNg -103
O=C(CN1CCC(c2nc3ccccc3[nH]2)CC1)N1CCCc2ccccc21	none
CCOc1cccc(C2c3[nH]c4ccccc4c3CCN2C(=O)c2cccc(N(C)C)c2)c1 (stereo not given)	none
Cc1ccc2c(n1)N(CCn1cccn1)CCN(C(=O)NC(C)C)C2	none
CCC(NC(=O)CC(=O)Nc1ccc(C)c(Cl)c1)c1nc(C)no1 (stereo not given)	none
CC(C)N1CCOCC2(CCCN(C(=O)c3cn(C)cn3)C2)C1 (stereo not given)	none
COc1cc(F)c(-c2c(-c3ccccc3)ncn2CCCO)cc1OC	none
COc1ccc(CN2CCC3(CC(C(=O)NCC(C)C)=NO3)C2)cc1 (stereo not given)	none
